# Reference: the supplement of paper PMC8728848
# The sample as a whole holds a higher share of the strongest signals than the screen did.
# Experiments:
# Assay in all cases: glycan array binding signal (z-score within array); higher = stronger binding
# Settings in all cases: glycan notation: IUPAC condensed, linker removed
# [1] = biological target: Fuc(a1-2)Gal(b1-3)GlcNAc(b1-3)GalNAc
# Method in brief: (§1)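 Glycan array binding is given as a within-array Z-score, which can be read as non-binding when negative. The arrays, 3228 of them, came from the Consortium for Functional Glycomics database and were retained only where the protein sequence was available. Z-scores were averaged across arrays of the same protein sequence at different concentrations or buffers and across linkers.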
# [2] = biological target: Fuc(a1-2)Gal(b1-4)GlcNAc
# Method in brief: as §1
# [3] = biological target: Fuc(a1-2)Gal(b1-4)GlcNAc(b1-3)Gal(b1-4)GlcNAc
# Method in brief: as §1
# [4] = biological target: Fuc(a1-2)Gal6S(b1-3)GlcNAc6S
# Method in brief: as §1
# [5] = biological target: Fuc(a1-2)[Gal(a1-3)]Gal(b1-4)[Fuc(a1-3)]GlcNAc(b1-3)GalNAc
# Method in brief: as §1
# [6] = biological target: Fuc(a1-2)[GalNAc(a1-3)]Gal(b1-4)GlcNAc(b1-2)Man
# Method in brief: as §1
# [7] = biological target: Fuc(a1-3)[Gal(b1-4)]GlcNAc(b1-2)Man(a1-3)[Fuc(a1-3)[Gal(b1-4)]GlcNAc(b1-2)Man(a1-6)]Man(b1-4)GlcNAc(b1-4)GlcNAc
# Method in brief: as §1
# [8] = biological target: Fuc(a1-3)[Gal(b1-4)]GlcNAc(b1-6)[Gal(b1-3)GlcNAc(b1-3)]Gal(b1-4)Glc
# Method in brief: as §1
# [9] = biological target: Fuc(a1-3)[GalNAc(b1-4)]GlcNAc6S
# Method in brief: as §1
# [10] = biological target: Gal(a1-3)Gal(b1-3)GlcNAc(b1-3)GalNAc
# Method in brief: as §1
# [11] = biological target: Gal(a1-3)Gal(b1-4)Glc
# Method in brief: as §1
# [12] = biological target: Gal(a1-4)Gal(b1-3)GlcNAc(b1-2)Man(a1-3)[Gal(a1-4)Gal(b1-3)GlcNAc(b1-2)Man(a1-6)]Man(b1-4)GlcNAc(b1-4)GlcNAc
# Method in brief: as §1
# [13] = biological target: Gal(b1-3)GlcNAc(b1-2)Man
# Method in brief: as §1
# [14] = biological target: Gal(b1-3)[Fuc(a1-4)]GlcNAc(b1-3)Gal(b1-3)[Fuc(a1-4)]GlcNAc
# Method in brief: as §1
# [15] = biological target: Gal(b1-3)[Neu5Ac(b2-6)]GalNAc
# Method in brief: as §1
# [16] = biological target: Gal(b1-4)GlcNAc(b1-2)Man(a1-3)[Gal(b1-4)GlcNAc(b1-2)Man(a1-6)][GlcNAc(b1-4)]Man(b1-4)GlcNAc(b1-4)[Fuc(a1-6)]GlcNAc
# Method in brief: as §1
# [17] = biological target: Gal(b1-4)GlcNAc(b1-2)[Gal(b1-4)GlcNAc(b1-4)]Man(a1-3)[GlcNAc(b1-4)][Gal(b1-4)GlcNAc(b1-2)Man(a1-6)]Man(b1-4)GlcNAc(b1-4)GlcNAc
# Method in brief: as §1
# [18] = biological target: Gal(b1-4)GlcNAc(b1-3)Gal(b1-4)GlcNAc(b1-2)Man(a1-3)[Gal(b1-4)GlcNAc(b1-3)Gal(b1-4)GlcNAc(b1-2)Man(a1-6)]Man(b1-4)GlcNAc(b1-4)[Fuc(a1-6)]GlcNAc
# Method in brief: as §1
# [19] = biological target: Gal(b1-4)GlcNAc(b1-3)Gal(b1-4)GlcNAc(b1-3)Gal(b1-4)GlcNAc(b1-3)Gal(b1-4)GlcNAc(b1-3)Gal(b1-4)GlcNAc(b1-2)Man(a1-3)[Gal(b1-4)GlcNAc(b1-3)Gal(b1-4)GlcNAc(b1-3)Gal(b1-4)GlcNAc(b1-3)Gal(b1-4)GlcNAc(b1-3)Gal(b1-4)GlcNAc(b1-2)Man(a1-6)]Man(b1-4)GlcNAc(b1-4)GlcNAc
# Method in brief: as §1
# [20] = biological target: Gal(b1-4)GlcNAc(b1-3)Gal(b1-4)GlcNAc(b1-3)Gal(b1-4)GlcNAc(b1-3)Gal(b1-4)GlcNAc(b1-3)Gal(b1-4)GlcNAc(b1-2)Man(a1-3)[Gal(b1-4)GlcNAc(b1-3)Gal(b1-4)GlcNAc(b1-3)Gal(b1-4)GlcNAc(b1-3)Gal(b1-4)GlcNAc(b1-3)Gal(b1-4)GlcNAc(b1-2)Man(a1-6)]Man(b1-4)GlcNAc(b1-4)[Fuc(a1-6)]GlcNAc
# Method in brief: as §1
# [21] = biological target: Gal(b1-4)GlcNAc(b1-6)[Gal(b1-4)GlcNAc(b1-3)]GalNAc
# Method in brief: as §1
# [22] = biological target: Gal3S(b1-4)GlcNAc
# Method in brief: as §1
# [23] = biological target: Gal3S(b1-4)[Fuc(a1-3)]GlcNAc6S
# Method in brief: as §1
# [24] = biological target: Gal3S4S(b1-4)GlcNAc
# Method in brief: as §1
# [25] = biological target: Gal3S6S(b1-4)GlcNAc
# Method in brief: as §1
# [26] = biological target: Gal3S6S(b1-4)GlcNAc6S
# Method in brief: as §1
# [27] = biological target: Gal6S(b1-3)GlcNAc6S
# Method in brief: as §1
# [28] = biological target: Gal6S(b1-4)Glc6S
# Method in brief: as §1
# [29] = biological target: Gal6S(b1-4)GlcNAc6S
# Method in brief: as §1
# [30] = biological target: GalNAc3S(b1-4)[Fuc(a1-3)]GlcNAc
# Method in brief: as §1
# [31] = biological target: GalNAc4S6S(b1-4)GlcNAc
# Method in brief: as §1
# [32] = biological target: GlcNAc(a1-4)Gal(b1-3)GlcNAc
# Method in brief: as §1
# [33] = biological target: GlcNAc(b1-2)Man(a1-3)[GlcNAc(b1-4)][GlcNAc(b1-2)Man(a1-6)]Man(b1-4)GlcNAc(b1-4)GlcNAc
# Method in brief: as §1
# [34] = biological target: GlcNAc(b1-3)Gal(b1-4)GlcNAc(b1-3)Gal(b1-4)GlcNAc(b1-2)Man(a1-3)[GlcNAc(b1-3)Gal(b1-4)GlcNAc(b1-3)Gal(b1-4)GlcNAc(b1-2)Man(a1-6)]Man(b1-4)GlcNAc(b1-4)[Fuc(a1-6)]GlcNAc
# Method in brief: as §1
# [35] = biological target: GlcNAc(b1-4)GlcNAc(b1-4)GlcNAc(b1-4)GlcNAc(b1-4)GlcNAc
# Method in brief: as §1
# [36] = biological target: GlcNAc(b1-4)[GlcNAc(b1-6)]GalNAc
# Method in brief: as §1
# [37] = biological target: Kdn(a2-3)Gal(b1-3)GalNAc
# Method in brief: as §1
# [38] = biological target: Kdn(a2-3)Gal(b1-4)Glc
# Method in brief: as §1
# [39] = biological target: Man(a1-2)Man(a1-3)Man
# Method in brief: as §1
# [40] = biological target: Neu5Ac(a2-3)Gal(b1-3)GalNAc
# Method in brief: as §1
# [41] = biological target: Neu5Ac(a2-3)Gal(b1-3)GlcNAc(b1-4)Gal(b1-4)Glc
# Method in brief: as §1
# [42] = biological target: Neu5Ac(a2-3)Gal(b1-4)GlcNAc(b1-2)[Neu5Ac(a2-3)Gal(b1-4)GlcNAc(b1-6)]Man(a1-6)[Neu5Ac(a2-3)Gal(b1-4)GlcNAc(b1-2)Man(a1-3)][GlcNAc(b1-4)]Man(b1-4)GlcNAc(b1-4)GlcNAc
# Method in brief: as §1
# [43] = biological target: Neu5Ac(a2-3)Gal(b1-4)GlcNAc(b1-3)Gal(b1-4)GlcNAc(b1-3)Gal(b1-4)GlcNAc
# Method in brief: as §1
# [44] = biological target: Neu5Ac(a2-3)Gal(b1-4)GlcNAc(b1-3)Gal(b1-4)GlcNAc(b1-3)Gal(b1-4)GlcNAc(b1-2)Man(a1-3)[Neu5Ac(a2-3)Gal(b1-4)GlcNAc(b1-3)Gal(b1-4)GlcNAc(b1-3)Gal(b1-4)GlcNAc(b1-2)Man(a1-6)]GalNAc
# Method in brief: as §1
# [45] = biological target: Neu5Ac(a2-3)Gal(b1-4)GlcNAc(b1-3)[Neu5Ac(a2-3)Gal(b1-4)GlcNAc(b1-6)]GalNAc
# Method in brief: as §1
# [46] = biological target: Neu5Ac(a2-3)Gal(b1-4)GlcNAc6S
# Method in brief: as §1
# [47] = biological target: Neu5Ac(a2-3)Gal(b1-4)[Fuc(a1-3)]GlcNAc(b1-3)Gal
# Method in brief: as §1
# [48] = biological target: Neu5Ac(a2-3)Gal(b1-4)[Fuc(a1-3)]GlcNAc(b1-3)Gal(b1-4)[Fuc(a1-3)]GlcNAc(b1-3)Gal(b1-4)[Fuc(a1-3)]GlcNAc
# Method in brief: as §1
# [49] = biological target: Neu5Ac(a2-6)Gal(b1-4)GlcNAc(b1-2)Man(a1-6)[Gal(b1-4)GlcNAc(b1-2)Man(a1-3)]Man(b1-4)GlcNAc(b1-4)GlcNAc
# Method in brief: as §1
# [50] = biological target: Neu5Ac(a2-8)Neu5Ac(a2-3)[GalNAc(b1-4)]Gal(b1-4)Glc
# Method in brief: as §1
# [51] = biological target: Neu5Ac(b2-6)Gal(b1-4)GlcNAc
# Method in brief: as §1
binder,measurement,setting,value
"CrataBL (Crataeva tapia), C0HJA4 (protein) AILTGVPYYILPSTSRAGFSPDNLRKNTSQLSCPLDLITQLRFPRRIGVPVIFTPQNSSLKVVPLSHNLNIHTCSDLWFCPESKIWTVKSSLTHGGSVVTTGGTFRSLGSWFRIERHGDSYKLVHCPRGSTPCRDVGIETVGGGGRRYLAPRDRPLAVRFTRASG",glycan array binding signal (z-score),[1],-0.444
same,glycan array binding signal (z-score),[2],-0.486
same,glycan array binding signal (z-score),[3],-0.497
same,glycan array binding signal (z-score),[4],5.81
same,glycan array binding signal (z-score),[5],-0.054
same,glycan array binding signal (z-score),[6],-0.507
same,glycan array binding signal (z-score),[7],-0.41
same,glycan array binding signal (z-score),[8],-0.443
same,glycan array binding signal (z-score),[9],0.386
same,glycan array binding signal (z-score),[10],-0.383
same,glycan array binding signal (z-score),[11],-0.243
same,glycan array binding signal (z-score),[12],-0.451
same,glycan array binding signal (z-score),[13],-0.207
same,glycan array binding signal (z-score),[14],-0.412
same,glycan array binding signal (z-score),[15],-0.333
same,glycan array binding signal (z-score),[16],-0.533
same,glycan array binding signal (z-score),[17],-0.465
same,glycan array binding signal (z-score),[18],-0.376
same,glycan array binding signal (z-score),[19],-0.247
same,glycan array binding signal (z-score),[20],-0.276
same,glycan array binding signal (z-score),[21],-0.237
same,glycan array binding signal (z-score),[22],-0.021
same,glycan array binding signal (z-score),[23],5.22
same,glycan array binding signal (z-score),[24],2.38
same,glycan array binding signal (z-score),[25],3.14
same,glycan array binding signal (z-score),[26],11.7
same,glycan array binding signal (z-score),[27],6.61
same,glycan array binding signal (z-score),[28],2.96
same,glycan array binding signal (z-score),[29],5.29
same,glycan array binding signal (z-score),[30],0.423
same,glycan array binding signal (z-score),[31],5.23
same,glycan array binding signal (z-score),[32],-0.374
same,glycan array binding signal (z-score),[33],-0.23
same,glycan array binding signal (z-score),[34],-0.076
same,glycan array binding signal (z-score),[35],-0.186
same,glycan array binding signal (z-score),[36],-0.434
same,glycan array binding signal (z-score),[37],0.64
same,glycan array binding signal (z-score),[38],0.084
same,glycan array binding signal (z-score),[39],-0.472
same,glycan array binding signal (z-score),[40],0.131
same,glycan array binding signal (z-score),[41],-0.112
same,glycan array binding signal (z-score),[42],-0.386
same,glycan array binding signal (z-score),[43],-0.389
same,glycan array binding signal (z-score),[44],2.17
same,glycan array binding signal (z-score),[45],0.163
same,glycan array binding signal (z-score),[46],2.07
same,glycan array binding signal (z-score),[47],-0.448
same,glycan array binding signal (z-score),[48],-0.51
same,glycan array binding signal (z-score),[49],0.067
same,glycan array binding signal (z-score),[50],0.475
same,glycan array binding signal (z-score),[51],-0.387
